62 molecules from PubChem BioAssay (Tox21) can be followed below.

SMILES strings stand for the structures. Results filed as inconclusive are left out. Where a call stands in place of a potency, no number is given. The source made the active and inactive calls. The call rests on the fitted dose curve.

This experiment concerns the target 5-hydroxytryptamine receptor 2A (Homo sapiens) (UniProt P28223). In words: 5-hydroxytryptamine receptor 2A (HTR2A) small molecule antagonists, cell-based qHTS assay (AID 1963586). Further: nearly all actives have a fitted effect of over 45% in size. In a few lines:
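CHO cells stably expressing human HTR2A were plated for 18 h at 37 C, then loaded with calcium dye for 1 h. Compounds were preincubated 5 min at room temperature before DOI (4 nM solution) was added. Kinetic fluorescence was read for 3 min.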

Sequence of 5-hydroxytryptamine receptor 2A (Homo sapiens) (P28223 whole entry, looked up): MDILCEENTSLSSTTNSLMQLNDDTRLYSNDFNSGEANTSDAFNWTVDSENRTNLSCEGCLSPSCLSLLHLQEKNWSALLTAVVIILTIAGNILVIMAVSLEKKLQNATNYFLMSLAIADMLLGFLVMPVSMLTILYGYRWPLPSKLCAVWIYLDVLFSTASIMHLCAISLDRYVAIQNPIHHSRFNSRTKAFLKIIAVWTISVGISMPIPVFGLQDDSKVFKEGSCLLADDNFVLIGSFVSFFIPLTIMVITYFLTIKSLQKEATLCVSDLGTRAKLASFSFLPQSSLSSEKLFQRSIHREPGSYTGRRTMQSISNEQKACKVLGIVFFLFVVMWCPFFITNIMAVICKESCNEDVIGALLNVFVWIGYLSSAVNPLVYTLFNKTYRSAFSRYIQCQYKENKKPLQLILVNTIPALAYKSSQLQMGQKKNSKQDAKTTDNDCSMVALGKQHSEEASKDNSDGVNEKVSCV

Turning to `Fc1ccccc1-c1ccccc1`, the Potency result was “inactive”.
Turning to `CC(C)C(=O)O`, the Potency result was “inactive”.
On to `CCc1ccc(C)nc1`, for which the Potency result is “inactive”.
Then `O=S(=O)(O)c1ccc2cc(O)c(S(=O)(=O)O)cc2c1`, with “inactive”; and `Cc1ccc2n[nH]nc2c1`, with “inactive”; and `CC(C=O)c1ccccc1` (configuration not stated), with “inactive”.
As to `CCCc1c2oc(C(=O)O)cc(=O)c2cc2c(=O)cc(C(=O)O)n(CC)c12`, the Potency entry is “inactive”.
Regarding `Cc1ccc(C)o1`, the Potency result is “inactive”.
As for `CCN(CC)C(=O)C1CN2CCc3cc(OC)c(OC)cc3C2CC1OC(C)=O` (configuration not stated), the Potency result is “inactive”.
Regarding `Cc1sccc1Br`, the Potency result is “inactive”.
As to `C=CC(C)(O)CC/C=C(\C)CC` (configuration not stated), the Potency entry was “inactive”.
Consider `CCCC=O`, for which the Potency entry is “inactive”.
Then `CS(=O)(=O)O`, with “inactive”; and `ON(Cc1ccccc1)Cc1ccccc1`, with “inactive”.
`CC1C(C)(C)C2=C(C(=O)CCC2)C1(C)C` (configuration not stated): the Potency result is “inactive”.
Then `CC(C)=CCCC(C)CCOC(=O)C(C)C` (configuration not stated), with “inactive”; and `O=[Si]=O`, with “inactive”.
Then `Cc1occc1SSc1ccoc1C`, with “inactive”; and `Cc1cn([C@H]2C[C@H](F)[C@@H](CO)O2)c(=O)[nH]c1=O`, with “inactive”.
Then `CCCC(C)C(O)CC` (configuration not stated), with “inactive”; and `O=C1c2c(O)ccc(Nc3ccc(CCO)cc3)c2C(=O)c2c([N+](=O)[O-])ccc(O)c21`, with “inactive”.
Take `CNC(=O)[C@H]1O[C@@H](n2cnc3c(NCc4cc(Cl)ccc4OCc4cc(C)no4)ncnc32)[C@H](O)[C@@H]1N`: the Potency entry is “inactive”.
Then `O=c1[nH][nH]c(=O)c2cc([N+](=O)[O-])ccc12`, with “inactive”; and `CC12CCC(C1)C(C)(C)C2O` (configuration not stated), with “inactive”; and `NC(=O)Cc1cccc(C(=O)c2ccccc2)c1N`, with “inactive”.
As for `O=C[O][Al]([O]C=O)[O]C=O`, the Potency result was “inactive”.
Then `BrC1CCC(Br)C(Br)CCC(Br)C(Br)CCC1Br` (configuration not stated), with “inactive”; and `O=C(O)c1ccc(OCCCOc2ccc(C(=O)O)cc2)cc1`, with “inactive”.
Consider `CN(C)Cc1ccccc1O`, for which the Potency entry was “inactive”.
On to `Cc1cccc(N(C)C)c1`, for which the Potency result was “inactive”.
As for `CCCCC(=O)N(C)C`, the Potency result is “inactive”.
Regarding `CCc1c(C(=O)O)c(=O)cnn1-c1ccc(Cl)cc1`, the Potency entry was “inactive”.
Then `COC(=O)CCCCC(=O)O`, with “inactive”; and `C=CC(=O)OCCOC(=O)C=C`, with “inactive”; and `O=C(O)c1cc(C(=O)O)cc([N+](=O)[O-])c1`, with “inactive”.
Then `NC(=O)Nc1ccc(Cl)cc1`, with “inactive”; and `FC(F)(F)c1ccccc1Cl`, with “inactive”.
Then `O=C1CC2CC1C1CCCC21` (configuration not stated), with “inactive”; and `O=C(/C=C/c1ccccc1)OCc1ccccc1`, with “inactive”.
On to `O=C(O)[C@H](O)[C@@H](O)[C@H](O[C@@H]1O[C@H](CO)[C@H](O)[C@H](O)[C@H]1O)[C@H](O)CO`, for which the Potency entry is “inactive”.
On to `CC(C)S`, for which the Potency entry is “inactive”.
Then `CCCC(O)C(O)CO` (configuration not stated), with “inactive”.
Regarding `CCCCCC(C)=O`, the Potency entry is “inactive”.
For `CCCOCCO`, the Potency entry is “inactive”.
Then `OCCc1ccccn1`, with “inactive”; and `CCC(=O)OCc1ccc(OC)cc1`, with “inactive”; and `COc1ccccc1N=Nc1c(S(=O)(=O)O)cc2cc(S(=O)(=O)O)cc(NC(C)=O)c2c1O`, with “inactive”.
Then `OCCN1CCNCC1`, with “inactive”; and `CCCCC/C=C/C=C/C=O`, with “inactive”; and `COCCOCCOCCOCCOC`, with “inactive”.
Then `CC(=C(CCOC(=O)C(C)C)SSC(CCOC(=O)C(C)C)=C(C)N(C=O)Cc1cnc(C)nc1N)N(C=O)Cc1cnc(C)nc1N`, with “inactive”; and `CC(=O)c1ccccc1N`, with “inactive”.
With `CNC(=O)Nc1ccc(Cl)c(Cl)c1`, the Potency entry was “inactive”.
Then `CC(C)c1cccc(C(C)C)c1N`, with “inactive”.
Then `Nc1ncnc2c1ncn2[C@@H]1O[C@H](COP(=O)(O)O)[C@@H](O)[C@H]1O`, with “inactive”.
Then `CCCCOC(=O)CCCCCCCC(=O)OCCCC`, with “inactive”; and `O=S(=O)(O)CCN1CCN(CCO)CC1`, with “inactive”; and `CCCOCCOCCOCCO`, with “inactive”.
As for `CC1CCC(C(C)(C)S)C(=O)C1` (configuration not stated), the Potency result was “inactive”.
Then `CCC(C)(O)CCC=C(C)C` (configuration not stated), with “inactive”; and `CCCCOC(=O)CCS`, with “inactive”.
With `Cc1ccc(CO)cc1`, the Potency entry is “inactive”.
